# Data reported in PubChem BioAssay (NCATS).
# Records with an inconclusive call do not appear. Where a call stands in place of a potency, no number is given. A number with no mark means an inactive call. Active and inactive are the calls of the source. Calls come from the whole dose curve; as a rule, active = well fitted curve in the direction sought with a large enough effect; inconclusive = small, poorly fitted or top-dose-only effect, or another doubt; inactive = no such curve, though single readings can be large; an effect the other way counts as inactive or inconclusive.
# Columns and labels:
# [1] = molecular target: Aldehyde dehydrogenase, mitochondrial (Homo sapiens) (UniProt P05091); test: qHTS for Inhibitors of the Aldehyde Dehydrogenase Family (ALDH2) Primary screen (AID 2061308); note: nearly all actives have a fitted effect of over 55% in size; note: potency is the fitted concentration of half-maximal effect
# [2] = molecular target: Retinal dehydrogenase 2 (Homo sapiens) (UniProt O94788); test: qHTS for Inhibitors of the Aldehyde Dehydrogenase Family (ALDH1A2) Confirmation screens (AID 2061314); note: nearly all actives have a fitted effect of over 65% in size; note: potency is the fitted concentration of half-maximal effect
# [3] = molecular target: Retinaldehyde dehydrogenase 3 (Homo sapiens) (UniProt P47895); test: qHTS for Inhibitors of the Aldehyde Dehydrogenase Family (ALDH1A3) Validation screen (AID 2061312); note: nearly all actives have a fitted effect of over 45% in size
# [4] = BET inhibitor-based combinations targeting novel dependencies in MECOM-rearranged (r) AML: SET-2 cell line (AID 2202231); conditions: SET-2 AML cells viability, CellTiter-Glo luminescence, 48 h; viability: stronger effect = lower value, concentration not given here; note: nearly all actives have a fitted effect of over 35% in size; note: potency is the fitted concentration of half-maximal effect
# Outline: (§1)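 500 cells/well; 11-pt dose curve; 48 h, standard incubator; CellTiter-Glo luminescence after 15 min RT; DMSO/empty-well normalization; AUC plus Z-AUC (mean-centered within each line).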
# [5] = BET inhibitor-based combinations targeting novel dependencies in MECOM-rearranged (r) AML: OCI-AML3 cell line (AID 2202232); conditions: Potency: OCI-AML3 viability; note: potency is the fitted concentration of half-maximal effect; nearly all actives have a fitted effect of over 35% in size
# Outline: as §1
# [6] = BET inhibitor-based combinations targeting novel dependencies in MECOM-rearranged (r) AML: MV-4-11 cell line (AID 2202233); note: potency is the fitted concentration of half-maximal effect; nearly all actives have a fitted effect of over 45% in size
# Outline: (§2)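 Cells were plated at 500 per well and exposed to each drug across an 11-point dose range for 48 hr at standard incubator conditions. Viability was read by CellTiter-Glo luminescence, and activity was expressed as AUC and per-cell-line Z-transformed AUC.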
# [7] = BET inhibitor-based combinations targeting novel dependencies in MECOM-rearranged (r) AML: HNT-34 cell line (AID 2202234); note: potency is the fitted concentration of half-maximal effect; nearly all actives have a fitted effect of over 35% in size
# Outline: as §2
# [8] = BET inhibitor-based combinations targeting novel dependencies in MECOM-rearranged (r) AML: UCSD-AML1 cell line (AID 2202235); note: potency is the fitted concentration of half-maximal effect; nearly all actives have a fitted effect of over 40% in size
# Outline: as §2
# [9] = BET inhibitor-based combinations targeting novel dependencies in MECOM-rearranged (r) AML: AML-191 cell line (AID 2202236; note: potency is the fitted concentration of half-maximal effect; nearly all actives have a fitted effect of over 35% in size)
# Outline: as §1
# [10] = BET inhibitor-based combinations targeting novel dependencies in MECOM-rearranged (r) AML: AML-194 cell line (AID 2202237; note: nearly all actives have a fitted effect of over 40% in size; note: potency is the fitted concentration of half-maximal effect)
# Outline: as §1
# [11] = molecular target: Retinaldehyde dehydrogenase 3 (Homo sapiens) (UniProt P47895); test: qHTS for Inhibitors of the Aldehyde Dehydrogenase Family (ALDH1A3) Primary screen (AID 2061315)
# [12] = molecular target: Aldehyde dehydrogenase 1A1 (Homo sapiens) (UniProt P00352); test: qHTS for Inhibitors of the Aldehyde Dehydrogenase Family (ALDH1A1) Confirmatory screens (AID 2061316); note: nearly all actives have a fitted effect of over 65% in size; note: potency is the fitted concentration of half-maximal effect
smiles,measurement,setting,value
CC(=O)NC(c1ccco1)c1cc(Cl)c2ccc(Cl)nc2c1O (stereo not given),Potency,[1],inactive
same,Potency,[2],6.34 µM (active)
Cc1[nH]c2ccccc2c1CCNCc1ccc(/C=C/C(=O)NO)cc1,Potency,[1],inactive
same,Potency,[3],inactive
same,Potency,[4],0.0833 µM (active)
same,Potency,[5],0.0661 µM (active)
same,Potency,[6],0.0525 µM (active)
same,Potency,[7],0.0934 µM (active)
same,Potency,[8],0.0934 µM (active)
same,Potency,[9],0.0833 µM (active)
same,Potency,[10],0.105 µM (active)
C=C(c1ccc(C(=O)O)cc1)c1cc2c(cc1C)C(C)(C)CCC2(C)C,Potency,[1],inactive
same,Potency,[3],inactive
same,Potency,[11],inactive
same,viability,[4],115%
same,Potency,[6],0.148 µM (active)
same,Potency,[10],inactive
Cc1cc(C)nc(NC(=S)N2CCN(c3nccc4ccsc34)CC2)c1,Potency,[1],inactive
same,Potency,[11],inactive
COc1cc(O)c(C(CC(=O)N2CCCC(C(=O)c3ccccc3)C2)c2ccc3c(c2)OCO3)c(OC)c1 (stereo not given),Potency,[1],inactive
same,Potency,[11],inactive
c1nc(NCC2CCCCO2)c2cc(-c3ccc4c(c3)OCO4)ccc2n1 (stereo not given),Potency,[1],inactive
same,Potency,[2],22.5 µM (active)
same,Potency,[11],inactive
same,Potency,[12],12.7 µM (active)
O=C(Cc1ccc(Cl)c(Cl)c1)Nc1ccc(S(=O)(=O)Nc2ccccc2)cc1,Potency,[1],inactive
same,Potency,[11],inactive
Cc1cc(C)n2ncc(C(=O)Nc3ccc4c(c3)OCCO4)c2n1,Potency,[1],inactive
same,Potency,[11],inactive
C=Cc1ccc(C(=O)N2CCCC(CCC(=O)N3CCN(c4ccccn4)CC3)C2)cc1 (stereo not given),Potency,[1],inactive
same,Potency,[11],inactive
CCN(Cc1sccc1C)c1ncnc2ccc(-c3ccc4c(c3)OCO4)cc12,Potency,[1],inactive
same,Potency,[11],inactive
O=C(OCC#CCSc1nnc(-c2ccc3ccccc3c2)o1)c1ccc(OC(F)(F)F)cc1,Potency,[1],inactive
same,Potency,[11],inactive
CC(=O)Nc1sc2c(c1C(=O)c1ccccc1)CCN(C(C)C)C2,Potency,[1],inactive
same,Potency,[11],inactive
O=C1c2ccccc2NC(c2ccc(-c3ccc(C(F)(F)F)cc3)o2)N1O (stereo not given),Potency,[1],4.47 µM (active)
same,Potency,[2],22.5 µM (active)
same,Potency,[11],inactive
same,Potency,[12],7.12 µM (active)
c1ccc(CNc2ccc(N3CCOCC3)cc2)cc1,Potency,[1],inactive
same,Potency,[2],12.7 µM (active)
same,Potency,[12],7.98 µM (active)
COc1ccc(C(=O)Nc2nnc(-c3ccco3)o2)cc1OC,Potency,[1],inactive
same,Potency,[11],inactive
O=C1NC(=O)/C(=C/c2ccco2)N1,Potency,[1],inactive
same,Potency,[11],inactive
Cc1ccc(NS(=O)(=O)c2cc3c(cc2N[C@@H](C)CO)NC(=O)CC3)cc1Cl,Potency,[1],inactive
same,Potency,[2],22.5 µM (active)
same,Potency,[11],inactive
same,Potency,[12],inactive
N#Cc1c(-c2ccc(F)c(Br)c2)no[n+]1[O-],Potency,[1],3.98 µM (active)
same,Potency,[2],2.52 µM (active)
same,Potency,[11],inactive
same,Potency,[12],20.1 µM (active)
COc1cc(O)c(C(CC(=O)N2CCCC(C(F)(F)F)C2)c2ccc3c(c2)OCO3)c(OC)c1 (stereo not given),Potency,[1],inactive
same,Potency,[11],inactive
COc1cccc(NS(=O)(=O)c2ccc(C)cc2)c1C(=O)Nc1nc(-c2ccccc2)cs1,Potency,[1],inactive
same,Potency,[11],inactive
Cc1c(C(=O)OCC2CC2)[nH]c2c1C(=O)CC(c1ccco1)C2 (stereo not given),Potency,[1],inactive
same,Potency,[2],8.96 µM (active)
same,Potency,[11],inactive
same,Potency,[12],1.59 µM (active)
Cc1cc(-c2nnc3n2CCCCC3)c(C)n1-c1ccccc1,Potency,[1],inactive
same,Potency,[11],inactive
CCCn1c(C)nc2c(N3CCN(C)CC3)nc(C)nc21,Potency,[1],inactive
same,Potency,[11],inactive
O=C(CN1C(=O)N/C(=C\c2cccn2-c2cccc(C(=O)O)c2)C1=O)Nc1cccc(F)c1,Potency,[1],inactive
same,Potency,[11],inactive
CC(O)c1ccc(-c2ccc3ncnc(N4CCOCC4)c3c2)o1 (stereo not given),Potency,[1],8.91 µM (active)
same,Potency,[2],14.2 µM (active)
same,Potency,[11],inactive
same,Potency,[12],11.3 µM (active)
Cc1cc(C2N=C(Nc3nc4ccccc4o3)NC3=C2C(=O)CCC3)n[nH]1 (stereo not given),Potency,[1],inactive
same,Potency,[11],inactive
O=S(=O)(c1ccc2c(c1)OCCO2)C1CCN(S(=O)(=O)c2c(F)cccc2F)CC1,Potency,[1],inactive
same,Potency,[11],inactive
Cc1ccc(NS(=O)(=O)c2ccc3c(c2)C(Cl)(Cl)C(=O)N3)cc1C,Potency,[1],inactive
same,Potency,[2],3.18 µM (active)
same,Potency,[11],inactive
same,Potency,[12],7.12 µM (active)
CC(=O)Nc1sc2c(c1-c1nc3ccccc3s1)CCN(C)C2,Potency,[1],inactive
same,Potency,[11],inactive
Cc1ccc2nc3sc(C(=O)N4CCN(C5CCN(C)CC5)CC4)cc3cc2c1,Potency,[1],inactive
same,Potency,[2],inactive
same,Potency,[11],inactive
same,Potency,[12],12.7 µM (active)
Cc1ccc(C(=O)NC(c2ccco2)c2cc(Cl)c3cccnc3c2O)cc1 (stereo not given),Potency,[1],inactive
same,Potency,[11],inactive
